Molecules are shown by their SMILES. Records with an inconclusive call do not appear. The source made the active and inactive calls. The call rests on the fitted dose curve; in most records, active means well fitted activation curve with a large enough effect in the signal ratio; inconclusive means small, poorly fitted or top-dose-only effect, or effect the other way, or a change in a side signal; inactive means flat fitted curve, though single readings scatter; the % refers to the signal ratio.
Potency means the concentration at half of the fitted maximal effect.

A short description of this assay: qHTS assay to identify small molecules that stimulate interleukin-8 (IL-8) secretion (AID 651758). On activation: 0% is about no effect. The settings on record: HTRF ratio (665/615); series mostly up to 92.2 µM; activation: at the top concentration. The text has this:
National Center for Advancing Translational Sciences [NCATS]
NIH Chemical Genomics Center [NCGC]
National Institutes of Environmental Health Sciences [NIEHS]
National Toxicology Program [NTP]
Interleukin-8 is a 8 kDa chemokine produced by macrophages and other cells like epithelial cells that is often associated with inflammation. Interleukin-8 secretion is a key parameter in localized inflammation. There is a growing concern for some of environmental chemicals which may contribute the increasing the incidence of inflammation. A homogeneous IL-8 assay using Time Resolved fluorescence (HTRF) technology based on Time Resolved Fluorescent Resonance Energy Transfer (TR-FRET) allows to measure IL-8 secreted from the cells in a 1536-well plate format.
THP-1 cells were dispensed at 2000 cells/5ul/well in 1536-well white solid plates. After addition of 23 nl of compound, positive controls and DMSO only, the assay plates were incubated at 37 C for 16 hrs, followed by addition of 5 uL of mixture of cryptate labeled and XL665 labeled anti-IL-8 antibodies. After the assay plates were incubated at room temperature for 1-3 hrs, the plates were measured by an EnVision plate reader.
On to `CC(O)C(=O)O` (stereo not given), for which the “activation” value is 15% (inactive).
On to `CN(C)/N=N/c1nc[nH]c1C(N)=O`, for which the Potency was 75 µM (active).
As for `Oc1c(I)cc(Cl)c2cccnc12`, the “activation” value is 24.6% (inactive).
Turning to `O=C(O)CCCCC(=O)O`, the “activation” value was 6.36% (inactive).
On to `O=c1ccc2ccccc2o1`, for which the “activation” value was 11.9% (inactive).
In the case of `Nc1ccc(C(=O)O)cc1`, the “activation” value was -14.1% (inactive).
For `Oc1ccc(O)cc1`, the Potency was 66.8 µM (active).
As to `O=C1OC(c2ccc(O)cc2)(c2ccc(O)cc2)c2ccccc21`, the “activation” value was 6.06% (inactive).
`Oc1ccc(Cl)cc1Sc1cc(Cl)ccc1O`: the “activation” value is 11.3% (inactive).
With `COC1=CC(=O)C[C@@H](C)[C@]12Oc1c(Cl)c(OC)cc(OC)c1C2=O`, the “activation” value was 14.8% (inactive).

Source of the values: PubChem BioAssay (NCATS).
